Assay [1] is described as follows: ATG_TAL_CIS: Attagene CIS-FACTORIAL HepG2 Assay for human TAL Basal Promoter (AID 2282966; active = hit-call score of the fitted dose curve at least 0.9, where 1 is the maximum; inactive = score below 0.9;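 note: background control endpoint measuring basal TAL promoter reporter mRNA not a specific factor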). The note with it: HepG2 Attagene cis-factorial TAL promoter reporter; actives raise or lower the signal. A digest of the protocol:
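HepG2 cells were transiently transfected with promoter-driven multiplexed reporter units and dosed for 24 h. Reporter mRNA was measured by RT-PCR with capillary electrophoresis fluorescence; bidirectional fits used DMSO as baseline, serving as a background control.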

The nature of assay [2]: ATG_TGFb_CIS: Attagene CIS-FACTORIAL HepG2 Assay for human Transforming Growth Factor (TGF) (AID 2282967; active = hit-call score of the fitted dose curve at least 0.9, where 1 is the maximum; inactive = score below 0.9). Particulars: HepG2 Attagene CIS TGFb reporter, mRNA transcription; actives raise or lower the signal. A digest of the protocol:
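HepG2 cells transiently transfected with cis-promoter-driven multiple reporter units measure endogenous TF activity; reporter mRNA quantified at 24 h by RT-PCR, FAM labeling, HpaI digestion and capillary electrophoresis. Bidirectional fit vs DMSO.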

The nature of assay [3]: ATG_VDRE_CIS: Attagene CIS-FACTORIAL HepG2 Assay for human Vitamin D Receptor Element (VDRE) (AID 2282968; active = hit-call score of the fitted dose curve at least 0.9, where 1 is the maximum; inactive = score below 0.9). Particulars: HepG2 VDRE cis-reporter transcription, actives raise or lower the signal. An outline of the steps: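 RT-PCR/CE readout of reporter mRNA; HepG2, transient transfection, 24 h dosing; DMSO baseline; bidirectional analysis.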
The target in assay [4] is Nuclear receptor subfamily 1 group I member 3 (Homo sapiens) (UniProt Q14994). Briefly: ATG_CAR_TRANS: Attagene TRANS-FACTORIAL HepG2 Assay for human Constitutive Androstane Receptor (CAR) (AID 2282969).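 Note: activators raise reporter mRNA above DMSO so AC50 marks induction.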 Particulars: HepG2 Attagene TRANS-FACTORIAL CAR reporter. An outline of the steps: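 HepG2 cells transiently transfected with multiplexed GAL4-UAS reporter units expressing chimeric NR-Gal4 proteins; compound exposure 24 h. Reporter mRNA measured by RT-PCR, 6-FAM labelling, HpaI digestion and capillary electrophoresis; gain-of-signal fitted against DMSO baseline.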
Nuclear receptor subfamily 1 group I member 3 (Homo sapiens), sequence (Q14994 whole entry, looked up, the tested form may be a part): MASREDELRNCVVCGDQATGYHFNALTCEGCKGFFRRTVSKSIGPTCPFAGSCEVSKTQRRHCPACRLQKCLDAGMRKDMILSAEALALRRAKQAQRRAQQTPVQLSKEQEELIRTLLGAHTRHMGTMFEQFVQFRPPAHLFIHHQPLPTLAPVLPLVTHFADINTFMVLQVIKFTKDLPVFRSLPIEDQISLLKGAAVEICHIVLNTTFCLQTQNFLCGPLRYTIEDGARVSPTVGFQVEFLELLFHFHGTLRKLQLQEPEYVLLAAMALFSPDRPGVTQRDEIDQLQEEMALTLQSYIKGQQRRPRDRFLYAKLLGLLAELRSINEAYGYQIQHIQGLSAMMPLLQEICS

The target in assay [5] is Steroid hormone receptor ERR1 (Homo sapiens) (UniProt P11474). Nature of the assay: ATG_ERRa_TRANS: Attagene TRANS-FACTORIAL HepG2 Assay for human Estrogen-Related Receptor alpha (ERRa) (AID 2282971). The note with it: HepG2 Attagene TRANS reporter, ERRa transactivation. An outline of the steps:
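HepG2 cells transiently transfected with multiplexed GAL4-UAS reporter units reading chimeric ERRa-Gal4 activity; 24 h compound exposure. Reporter mRNA measured by RT-PCR, 6-FAM labelling, HpaI digest and capillary electrophoresis; gain of signal fitted versus DMSO baseline.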

Assay [6] in a line: ATG_M_19_TRANS: Attagene TRANS-FACTORIAL HepG2 Assay for M19 Transcription Factor (Internal Marker) (AID 2282974). Particulars: HepG2 Attagene TRANS-FACTORIAL M19 internal marker reporter. A digest of the protocol: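 Cells: human HepG2, transiently transfected with multiplexed reporter transcription units. Exposure: 24 h. Detection: RT-PCR of reporter mRNA with capillary electrophoresis. Analysis: gain-of-signal vs DMSO.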

Assay [7] deals with Estrogen-related receptor gamma (Homo sapiens) (UniProt P62508). Nature of the assay: ATG_ERRg_TRANS: Attagene TRANS-FACTORIAL HepG2 Assay for human Estrogen-Related Receptor gamma (ERRg) (AID 2282977).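 Note: hits increase reporter signal over DMSO so potencies reflect activators.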 Particulars: HepG2 Attagene TRANS reporter, ERRg transactivation. An outline of the steps:
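HepG2 cells transiently transfected with multiplexed GAL4-UAS reporter units driven by chimeric NR-Gal4 proteins; 24 h exposure. Reporter mRNA quantified by RT-PCR, fluorescent labelling, HpaI digestion and capillary electrophoresis; gain of signal vs DMSO.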

The target of assay [8] is Glucocorticoid receptor (Homo sapiens) (UniProt P04150). Nature of the assay: ATG_GR_TRANS: Attagene TRANS-FACTORIAL HepG2 Assay for human Glucocorticoid Receptor (GR) (AID 2282978).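 Note: activators score as hits since higher reporter transcript over DMSO is fitted.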 Particulars: HepG2 Attagene TRANS GR reporter, mRNA transcription. A digest of the protocol: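 In this trans-factorial format, exogenous NR-GAL4 chimeric proteins in transfected HepG2 cells regulate GAL4-UAS reporter transcription. After 24 h treatment, reporter mRNA induction relative to DMSO is read by RT-PCR and capillary electrophoresis.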
Glucocorticoid receptor (Homo sapiens), sequence (P04150 whole entry, looked up, the tested form may be a part): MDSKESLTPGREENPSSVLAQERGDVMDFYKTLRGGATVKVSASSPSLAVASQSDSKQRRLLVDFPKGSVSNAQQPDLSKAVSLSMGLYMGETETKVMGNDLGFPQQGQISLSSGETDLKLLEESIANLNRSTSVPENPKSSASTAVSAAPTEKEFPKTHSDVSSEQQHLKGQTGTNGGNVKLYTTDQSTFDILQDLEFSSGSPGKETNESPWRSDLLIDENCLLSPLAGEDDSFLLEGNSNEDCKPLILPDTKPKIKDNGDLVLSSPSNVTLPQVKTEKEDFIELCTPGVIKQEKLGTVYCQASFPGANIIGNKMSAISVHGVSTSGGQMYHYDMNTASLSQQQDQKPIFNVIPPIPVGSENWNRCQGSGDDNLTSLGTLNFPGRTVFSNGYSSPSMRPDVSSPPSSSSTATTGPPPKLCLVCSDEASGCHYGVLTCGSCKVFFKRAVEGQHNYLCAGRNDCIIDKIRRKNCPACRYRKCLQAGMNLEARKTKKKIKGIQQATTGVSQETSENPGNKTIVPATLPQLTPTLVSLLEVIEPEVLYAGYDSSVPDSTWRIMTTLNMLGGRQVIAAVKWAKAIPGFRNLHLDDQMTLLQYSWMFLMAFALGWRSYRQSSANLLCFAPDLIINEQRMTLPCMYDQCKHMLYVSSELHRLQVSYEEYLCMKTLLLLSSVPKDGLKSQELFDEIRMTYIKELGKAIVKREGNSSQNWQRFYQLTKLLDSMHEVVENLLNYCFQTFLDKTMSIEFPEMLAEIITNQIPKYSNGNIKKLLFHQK

Assay [9] concerns the target Oxysterols receptor LXR-alpha (Homo sapiens) (UniProt Q13133). Briefly: ATG_LXRa_TRANS: Attagene TRANS-FACTORIAL HepG2 Assay for human Liver X Receptor alpha (LXRa) (AID 2282980). Particulars: HepG2 Attagene TRANS reporter, LXRa transactivation. A digest of the protocol: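 HepG2 cells were transiently transfected with multiplexed reporter units driven by chimeric LXRa–GAL4 fusion proteins, then dosed for 24 h. Reporter mRNA was quantified by RT-PCR, fluorescent labelling and capillary electrophoresis; gain of signal fitted against DMSO baseline.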

The target of assay [10] is Oxysterols receptor LXR-beta (Homo sapiens) (UniProt P55055). Nature of the assay: ATG_LXRb_TRANS: Attagene TRANS-FACTORIAL HepG2 Assay for human Liver X Receptor beta (LXRb) (AID 2282981). Particulars: HepG2 Attagene TRANS GAL4-LXRb reporter, mRNA. An outline of the steps:
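In this TRANS format, exogenous chimeric NR-Gal4 protein activity, not endogenous factors, drives reporter expression in transfected human HepG2 cells. Exposure lasted 24 h; reporter mRNA was read by fluorescent capillary electrophoresis.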

Assay [11] deals with Hepatocyte nuclear factor 4-alpha (Homo sapiens) (UniProt P41235). Nature of the assay: ATG_HNF4a_TRANS: Attagene TRANS-FACTORIAL HepG2 Assay for human Hepatocyte Nuclear Factor 4 alpha (HNF4a) (AID 2282982). The note with it: HepG2 HNF4a transactivation reporter, mRNA readout. An outline of the steps:
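Cells used were human HepG2, transiently carrying GAL4-UAS reporter units read out against exogenous NR-GAL4 chimeras. Reporter transcript levels after 24 h dosing were quantified by fluorescent RT-PCR and capillary electrophoresis.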

Assay [12] can be described thus: ATG_M_06_TRANS: Attagene TRANS-FACTORIAL HepG2 Assay for M06 Transcription Factor (Internal Marker) (AID 2282983). Particulars: HepG2 Attagene TRANS M06 internal marker reporter. An outline of the steps: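 HepG2 cells transiently transfected with multiplexed GAL4-UAS reporter transcription units; after 24 h compound exposure, reporter mRNA measured by RT-PCR, FAM-labelled primer extension, HpaI digestion and capillary electrophoresis. Gain-of-signal fitted versus DMSO baseline; background control readout.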

For assay [13], the target named is Transcriptional activator Myb (Homo sapiens) (UniProt P10242). Nature of the assay: ATG_Myb_CIS: Attagene CIS-FACTORIAL HepG2 Assay for human Myeloblastosis (Myb) Proto-Oncogene Transcription Factor (AID 2282986; active = hit-call score of the fitted dose curve at least 0.9, where 1 is the maximum; inactive = score below 0.9). The note with it: HepG2 Attagene CIS-FACTORIAL Myb reporter transcription; actives raise or lower the signal. A digest of the protocol:
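Steps: transfect HepG2 with cis-regulated reporter units; dose with chemical for 24 h; isolate RNA, reverse-transcribe, PCR-amplify and FAM-label reporter sequences; digest with HpaI; resolve by capillary electrophoresis. Activity fitted in both directions relative to DMSO.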

The target of assay [14] is Nuclear respiratory factor 1 (Homo sapiens) (UniProt Q16656). Nature of the assay: ATG_NRF1_CIS: Attagene CIS-FACTORIAL HepG2 Assay for human Nuclear Respiratory Factor 1 (NRF1) Orphan Gene (AID 2282987; active = hit-call score of the fitted dose curve at least 0.9, where 1 is the maximum; inactive = score below 0.9). Particulars: HepG2 NRF1 cis-element reporter, Attagene multiplex; actives raise or lower the signal. An outline of the steps: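 Fluorescence intensity of labelled reporter cDNA fragments, resolved by capillary electrophoresis, served as readout for NRF1 cis-element activity. Transiently transfected HepG2 cells were dosed for 24 hours; activity in either direction was fitted against DMSO negative control.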
Nuclear respiratory factor 1 (Homo sapiens), sequence (Q16656 whole entry, looked up, the tested form may be a part): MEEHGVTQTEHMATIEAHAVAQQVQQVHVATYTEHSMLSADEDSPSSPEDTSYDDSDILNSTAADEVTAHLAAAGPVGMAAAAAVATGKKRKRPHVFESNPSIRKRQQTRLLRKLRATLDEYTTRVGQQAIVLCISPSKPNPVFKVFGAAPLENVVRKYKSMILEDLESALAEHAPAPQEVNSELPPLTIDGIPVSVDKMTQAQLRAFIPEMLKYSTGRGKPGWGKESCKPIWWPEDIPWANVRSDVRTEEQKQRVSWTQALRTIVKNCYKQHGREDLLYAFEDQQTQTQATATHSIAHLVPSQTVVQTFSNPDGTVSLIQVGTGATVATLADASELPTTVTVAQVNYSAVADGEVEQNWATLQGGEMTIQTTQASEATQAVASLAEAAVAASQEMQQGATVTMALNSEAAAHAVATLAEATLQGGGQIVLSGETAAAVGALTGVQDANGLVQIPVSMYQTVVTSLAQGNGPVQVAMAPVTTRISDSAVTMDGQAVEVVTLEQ

The target in assay [15] is Estrogen receptor (Homo sapiens) (UniProt P03372). Briefly: ATG_ERa_TRANS: Attagene TRANS-FACTORIAL HepG2 Assay for human Estrogen Receptor alpha (ERa) (AID 2282970). The note with it: HepG2 Attagene TRANS ERa GAL4 reporter, mRNA. An outline of the steps:
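HepG2 cells transiently transfected with multiplexed GAL4-UAS reporter units; ERa activity read via exogenous chimeric NR-Gal4 protein. After 24 hour compound exposure, reporter mRNA measured by RT-PCR with 6-FAM labelling and capillary electrophoresis; gain-of-signal fitted relative to DMSO.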

In assay [16] the target is X-box-binding protein 1 (Homo sapiens) (UniProt P17861). Nature of the assay: ATG_Xbp1_CIS: Attagene CIS-FACTORIAL HepG2 Assay for human X-box Binding Protein 1 (XBP1) (AID 2282972; active = hit-call score of the fitted dose curve at least 0.9, where 1 is the maximum; inactive = score below 0.9). Particulars: HepG2 XBP1 cis-element reporter, Attagene multiplex; actives raise or lower the signal. A digest of the protocol: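 HepG2 cells transiently transfected with multiple cis-element reporter units report endogenous TF activity; 24 h exposure, then reporter mRNA measured by RT-PCR, 6-FAM labelling, HpaI digestion and capillary electrophoresis. Bidirectional fitting versus DMSO.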
X-box-binding protein 1 (Homo sapiens), sequence (P17861 whole entry, looked up): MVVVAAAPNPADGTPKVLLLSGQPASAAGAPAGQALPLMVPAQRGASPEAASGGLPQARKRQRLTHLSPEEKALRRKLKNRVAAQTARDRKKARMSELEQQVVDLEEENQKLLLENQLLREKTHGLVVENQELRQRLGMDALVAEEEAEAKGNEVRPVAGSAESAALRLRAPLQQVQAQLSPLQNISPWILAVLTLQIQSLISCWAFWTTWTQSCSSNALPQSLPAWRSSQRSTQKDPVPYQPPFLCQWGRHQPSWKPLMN

Assay [17] can be described thus: ATG_GAL4_TRANS: Attagene TRANS-FACTORIAL HepG2 Assay for GAL4 (Internal Marker) (AID 2282976). The note with it: HepG2 Attagene TRANS GAL4 internal marker reporter. A digest of the protocol: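 HepG2 cells transiently transfected with multiplexed GAL4-UAS reporter constructs were dosed for 24 h. Reporter mRNA was measured by RT-PCR, 6-FAM primer extension, HpaI digestion and capillary electrophoresis, and gain of signal was fitted relative to DMSO.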

The target of assay [18] is Bile acid receptor (Homo sapiens) (UniProt Q96RI1). Nature of the assay: ATG_FXR_TRANS: Attagene TRANS-FACTORIAL HepG2 Assay for Farnesoid X Receptor (FXR) (AID 2282979).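 Note: hits raise reporter mRNA above DMSO so AC50 marks FXR activation.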 The note with it: HepG2 Attagene TRANS FXR-GAL4 reporter transcription. An outline of the steps:
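HepG2 cells transiently transfected with reporter constructs in which a chimeric FXR-GAL4 protein drives a GAL4-UAS reporter; 24 h compound exposure. Reporter mRNA measured by RT-PCR, FAM labelling, HpaI digestion and capillary electrophoresis; gain-of-signal versus DMSO.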

Assay [19] is described as follows: ATG_M_32_TRANS: Attagene TRANS-FACTORIAL HepG2 Assay for M32 Transcription Factor (Internal Marker) (AID 2282984). The note with it: HepG2 Attagene TRANS M32 internal marker reporter. A digest of the protocol: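 Human hepatoma HepG2, transient MRTU transfection, 24 h treatment. RNA → RT-PCR → fluorescent primer extension → HpaI digest (2 h, 37 C) → CE. Positive-direction fit vs DMSO.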

For assay [20], the target named is Nuclear receptor subfamily 4 group A member 2 (Homo sapiens) (UniProt P43354). Nature of the assay: ATG_NURR1_TRANS: Attagene TRANS-FACTORIAL HepG2 Assay for human Nuclear Receptor Related Protein 1 (NURR1) (AID 2282985). The note with it: HepG2 Attagene TRANS reporter, mRNA readout. A digest of the protocol: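 After 24 h chemical dosing, total RNA from transiently transfected HepG2 cells was reverse-transcribed and reporter cDNA PCR-amplified, FAM-labelled and analysed by capillary electrophoresis. Activity fitted in positive direction, DMSO as negative control.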

Drawing on PubChem BioAssay (EPA / NIEHS), this text covers outcome and AC50 for three compounds.

Where “and” joins values, the source holds several entries; their conditions need not be identical. Equal values may be shown once. Records with an inconclusive call do not appear. Some compounds were tested as several samples or in several runs, with calls that do not always agree. Calls of active or inactive are those of the source. Rule for the calls, unless noted: active = hit-call score of the fitted dose curve at least 0.9, where 1 is the maximum; inconclusive = response in the unintended direction; inactive = score below 0.9.

Oxysterols receptor LXR-alpha (Homo sapiens), sequence (Q13133 whole entry, looked up, the tested form may be a part): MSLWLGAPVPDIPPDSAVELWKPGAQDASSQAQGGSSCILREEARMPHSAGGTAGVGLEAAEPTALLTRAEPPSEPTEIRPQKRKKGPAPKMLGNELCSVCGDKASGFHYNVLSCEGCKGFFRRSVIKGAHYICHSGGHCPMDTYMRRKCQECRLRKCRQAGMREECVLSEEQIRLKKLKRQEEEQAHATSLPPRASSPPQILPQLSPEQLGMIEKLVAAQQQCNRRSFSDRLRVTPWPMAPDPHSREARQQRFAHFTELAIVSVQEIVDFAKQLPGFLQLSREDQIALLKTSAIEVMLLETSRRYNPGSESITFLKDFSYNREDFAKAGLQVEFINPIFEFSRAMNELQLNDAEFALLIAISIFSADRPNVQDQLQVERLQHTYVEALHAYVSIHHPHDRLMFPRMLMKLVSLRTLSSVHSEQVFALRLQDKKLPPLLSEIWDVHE
Estrogen-related receptor gamma (Homo sapiens), sequence (P62508 whole entry, looked up, the tested form may be a part): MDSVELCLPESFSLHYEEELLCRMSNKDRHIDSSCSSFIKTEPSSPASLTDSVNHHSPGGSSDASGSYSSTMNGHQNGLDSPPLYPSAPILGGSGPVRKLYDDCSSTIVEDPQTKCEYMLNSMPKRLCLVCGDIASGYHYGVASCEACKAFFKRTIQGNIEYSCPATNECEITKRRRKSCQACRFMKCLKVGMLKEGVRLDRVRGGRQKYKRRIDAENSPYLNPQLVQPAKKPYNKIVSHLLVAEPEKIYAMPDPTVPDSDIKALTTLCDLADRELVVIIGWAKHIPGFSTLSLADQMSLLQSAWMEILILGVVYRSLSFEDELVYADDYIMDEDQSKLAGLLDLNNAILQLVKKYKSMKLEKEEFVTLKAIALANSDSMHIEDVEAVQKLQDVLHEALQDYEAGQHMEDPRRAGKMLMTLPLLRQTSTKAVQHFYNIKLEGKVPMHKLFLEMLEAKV
Transcriptional activator Myb (Homo sapiens), sequence (P10242 whole entry, looked up): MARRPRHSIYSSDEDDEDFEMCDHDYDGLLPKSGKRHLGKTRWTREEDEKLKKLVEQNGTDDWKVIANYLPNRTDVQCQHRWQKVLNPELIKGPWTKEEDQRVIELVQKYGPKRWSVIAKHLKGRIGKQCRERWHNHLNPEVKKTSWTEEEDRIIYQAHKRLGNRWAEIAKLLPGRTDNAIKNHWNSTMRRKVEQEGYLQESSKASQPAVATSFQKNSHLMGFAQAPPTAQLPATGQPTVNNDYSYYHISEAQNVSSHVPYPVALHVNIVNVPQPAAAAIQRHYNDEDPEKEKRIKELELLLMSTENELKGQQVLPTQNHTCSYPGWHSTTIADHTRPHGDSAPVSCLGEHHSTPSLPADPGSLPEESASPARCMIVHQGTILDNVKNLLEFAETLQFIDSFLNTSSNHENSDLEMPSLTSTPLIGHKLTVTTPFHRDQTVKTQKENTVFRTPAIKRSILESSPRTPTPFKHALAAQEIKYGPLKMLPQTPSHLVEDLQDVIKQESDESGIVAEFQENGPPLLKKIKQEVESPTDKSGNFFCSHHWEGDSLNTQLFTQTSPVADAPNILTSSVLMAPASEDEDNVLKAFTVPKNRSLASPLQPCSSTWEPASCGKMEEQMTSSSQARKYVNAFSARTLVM
Steroid hormone receptor ERR1 (Homo sapiens), sequence (P11474 whole entry, looked up, the tested form may be a part): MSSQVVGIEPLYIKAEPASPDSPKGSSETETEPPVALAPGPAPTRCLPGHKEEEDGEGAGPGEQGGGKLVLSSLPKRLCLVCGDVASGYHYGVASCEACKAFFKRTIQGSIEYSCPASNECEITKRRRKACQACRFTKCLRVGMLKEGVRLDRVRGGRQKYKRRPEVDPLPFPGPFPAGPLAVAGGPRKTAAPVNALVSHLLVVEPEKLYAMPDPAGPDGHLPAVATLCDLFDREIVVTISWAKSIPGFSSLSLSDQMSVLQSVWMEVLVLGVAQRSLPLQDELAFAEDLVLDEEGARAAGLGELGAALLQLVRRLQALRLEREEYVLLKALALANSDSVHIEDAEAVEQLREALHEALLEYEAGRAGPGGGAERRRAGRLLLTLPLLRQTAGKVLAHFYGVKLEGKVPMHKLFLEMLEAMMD
Hepatocyte nuclear factor 4-alpha (Homo sapiens), sequence (P41235 whole entry, looked up, the tested form may be a part): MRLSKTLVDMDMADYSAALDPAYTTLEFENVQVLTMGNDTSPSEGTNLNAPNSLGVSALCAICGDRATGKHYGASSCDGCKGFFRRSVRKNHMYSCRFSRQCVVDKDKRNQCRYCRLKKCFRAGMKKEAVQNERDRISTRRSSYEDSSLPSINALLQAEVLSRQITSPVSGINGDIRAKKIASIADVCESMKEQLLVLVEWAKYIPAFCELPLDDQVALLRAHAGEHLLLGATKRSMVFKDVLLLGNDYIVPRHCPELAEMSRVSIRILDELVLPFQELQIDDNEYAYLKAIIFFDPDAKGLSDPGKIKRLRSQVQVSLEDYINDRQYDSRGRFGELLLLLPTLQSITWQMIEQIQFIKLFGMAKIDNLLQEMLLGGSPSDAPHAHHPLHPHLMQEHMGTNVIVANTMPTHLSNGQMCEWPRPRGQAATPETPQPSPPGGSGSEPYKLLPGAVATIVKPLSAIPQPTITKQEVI
Oxysterols receptor LXR-beta (Homo sapiens), sequence (P55055 whole entry, looked up, the tested form may be a part): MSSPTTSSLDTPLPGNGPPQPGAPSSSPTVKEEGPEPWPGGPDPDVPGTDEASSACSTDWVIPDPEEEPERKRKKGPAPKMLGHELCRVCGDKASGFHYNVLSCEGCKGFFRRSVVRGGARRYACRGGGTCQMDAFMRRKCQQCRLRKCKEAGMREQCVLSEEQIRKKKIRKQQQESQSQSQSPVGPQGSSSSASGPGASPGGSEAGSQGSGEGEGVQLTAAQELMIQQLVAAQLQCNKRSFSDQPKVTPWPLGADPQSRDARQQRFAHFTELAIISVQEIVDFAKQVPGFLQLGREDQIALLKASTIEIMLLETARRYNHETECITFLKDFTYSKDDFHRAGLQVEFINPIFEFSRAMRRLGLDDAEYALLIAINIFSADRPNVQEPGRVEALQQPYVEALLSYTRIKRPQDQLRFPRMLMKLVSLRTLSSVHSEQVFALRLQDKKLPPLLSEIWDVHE

In the case of `c1cnc2c(c1)ccc1cccnc12`, the call in assay [1], in [2], in assay [3], in assay [4], in [5] and in [6] was inactive. The compound was called inactive in [7], in assay [8], in assay [9], in assay [10], in [11] and in assay [12]. In addition, in [13], the compound was classed as inactive. Also, the AC50 in assay [3] is 161 µM (active); in assay [14], 4.62 µM (active) and 6.45 µM (active).

Regarding `CCOC(OCC)C(=O)c1ccccc1`, the outcome in assay [1], in assay [2], in assay [3], in assay [4], in [5] and in [16] was inactive. In addition, the outcome in assay [6], in assay [17], in assay [7], in [8], in [18] and in assay [9] was inactive. In addition, the result in [11], in assay [19], in assay [20], in [13] and in [14] was inactive. Further, the AC50 in [15] was 32.2 µM (active).

For the compound `Nc1ccc(O)c(C(=O)O)c1`, the compound was classed as inactive in assay [1], in assay [2], in assay [3], in [4], in [5] and in assay [16]. Moreover, the outcome in assay [8], in assay [18], in [9], in [11], in [19] and in [20] was inactive. Besides, the compound was called inactive in assay [13] and in [14]. Also, the AC50 in assay [15] was 44.6 µM (active).
